The source of these data is PubChem BioAssay (EPA / NIEHS).

Molecules are shown by their SMILES. Inconclusive results are not listed. Activity calls are given as the source filed them. Rule for the calls, unless noted: active = hit-call score of the fitted dose curve at least 0.9, where 1 is the maximum; inactive = score below 0.9.

For experiment [1], the target named is Nuclear respiratory factor 1 (Homo sapiens) (UniProt Q16656). As to the kind of experiment: ATG_NRF1_CIS: Attagene CIS-FACTORIAL HepG2 Assay for human Nuclear Respiratory Factor 1 (NRF1) Orphan Gene (AID 2282987). The note with it: HepG2 NRF1 cis-element reporter, Attagene multiplex; actives raise or lower the signal. An outline of the steps:
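Reporter mRNA induction or loss in HepG2 cells after 24 h dosing; cis-regulated reporter constructs report endogenous transcription-factor activity. Quantified by RT-PCR/capillary electrophoresis fluorescence, DMSO-referenced.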

Experiment [2] in a line: ATG_NFI_CIS: Attagene CIS-FACTORIAL HepG2 Assay for human Nuclear Factor I (NFI) (AID 2282989). The note with it: HepG2 cis-regulatory reporter, NFI response element transcription; actives raise or lower the signal. The method, boiled down: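 Transfected HepG2 liver cells, exposed 24 h, supplied total RNA for oligo(dT) reverse transcription and reporter-specific PCR. Labelled, HpaI-cut fragments were sized by capillary electrophoresis; DMSO set the baseline for bidirectional fitting.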

The target in experiment [3] is Myc proto-oncogene protein (Homo sapiens) (UniProt P01106). As to the kind of experiment: ATG_Myc_CIS: Attagene CIS-FACTORIAL HepG2 Assay for human Myelocytomatosis (Myc) Proto-Oncogene Transcription Factor (AID 2282990). Conditions: HepG2, Attagene cis-reporter transcription factor activity; actives raise or lower the signal. An outline of the steps: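 Transiently transfected HepG2 cells bearing cis-promoter reporter units for endogenous transcription factors; 24 h exposure. Reporter mRNA measured by RT-PCR, 6-FAM primer extension, HpaI cut and capillary electrophoresis; bidirectional fit relative to DMSO.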
Chain of Myc proto-oncogene protein (Homo sapiens) (P01106 whole entry, looked up): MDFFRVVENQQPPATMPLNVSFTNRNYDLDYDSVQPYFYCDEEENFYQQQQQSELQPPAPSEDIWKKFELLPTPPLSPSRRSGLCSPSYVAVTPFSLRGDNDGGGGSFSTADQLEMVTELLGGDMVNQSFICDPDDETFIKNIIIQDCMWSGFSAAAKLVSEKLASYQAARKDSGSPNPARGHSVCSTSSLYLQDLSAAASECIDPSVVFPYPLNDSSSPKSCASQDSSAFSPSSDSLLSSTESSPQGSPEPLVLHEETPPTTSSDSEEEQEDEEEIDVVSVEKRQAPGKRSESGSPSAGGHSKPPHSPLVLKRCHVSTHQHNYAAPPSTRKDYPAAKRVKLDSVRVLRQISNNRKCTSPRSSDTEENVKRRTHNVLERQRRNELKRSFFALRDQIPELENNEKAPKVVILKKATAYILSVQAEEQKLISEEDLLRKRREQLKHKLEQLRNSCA

A short description of experiment [4]: ATG_NF_kB_CIS: Attagene CIS-FACTORIAL HepG2 Assay for human Nuclear Factor Kappa B (NF-kB) (AID 2282991). Conditions: HepG2 Attagene cis-factorial NF-kB reporter mRNA; actives raise or lower the signal. The method, boiled down: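 DMSO served as negative control and baseline for bidirectional curve fitting. Transiently transfected HepG2 cells were dosed for 24 h, then reporter transcripts were measured by RT-PCR with capillary electrophoresis detection.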

Experiment [5] is described as follows: ATG_NRF2_ARE_CIS: Attagene CIS-FACTORIAL HepG2 Assay for human Nuclear Factor Erythroid 2 Related Factor 2 (NFR2) response to Antioxidant Response Elements (ARE) (AID 2282992).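 For AC50: reporter mRNA level measured by RT-PCR and capillary electrophoresis fluorescence.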 Conditions: HepG2 Attagene ARE/NRF2 reporter, transcription factor activity; actives raise or lower the signal. An outline of the steps:
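Endogenous transcription factor activity in human liver HepG2 cells is tracked via a cis-element-driven reporter within a multiplexed set. mRNA induction is read by RT-PCR and capillary electrophoresis after 24 h, with DMSO as baseline.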

The nature of experiment [6]: ATG_Oct_MLP_CIS: Attagene CIS-FACTORIAL HepG2 Assay for human Octamer-Binding Transcription Factor (Oct) (AID 2282993). Conditions: HepG2 Attagene cis-factorial Oct reporter, mRNA; actives raise or lower the signal. The method, boiled down: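 Using HepG2 cells bearing transfected cis-reporter constructs, mRNA induction was read after 24 h by fluorescent RT-PCR and capillary electrophoresis, with DMSO defining baseline for gain- or loss-of-signal fits.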

Experiment [7] concerns the target Cellular tumor antigen p53 (Homo sapiens) (UniProt P04637). As to the kind of experiment: ATG_p53_CIS: Attagene CIS-FACTORIAL HepG2 Assay for human p53 Transcription Factor (AID 2282994). The note with it: HepG2 p53 cis-element reporter, Attagene mRNA; actives raise or lower the signal. The method, boiled down: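 Steps: transfect HepG2 with multiplexed cis reporter constructs; dose chemicals 24 h; extract RNA, reverse-transcribe, PCR-amplify reporter sequences; FAM-label, HpaI-digest, resolve fragments by CE. Activity fitted both directions relative to DMSO.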

A short description of experiment [8]: BSK_3C_TissueFactor: BioMAP Diversity Plus: 3C Assay for Tissue Factor Biomarker Activity (AID 2282997). Conditions: BioMAP 3C HUVEC, tissue factor biomarker readout; actives raise or lower the signal. An outline of the steps: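 Tissue factor on primary human umbilical vein endothelium was read by ELISA 24 h after dosing, gain or loss relative to DMSO. Cytotoxicity ran alongside via SRB (0.1%, TCA-fixed, 560 nm).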

Experiment [9] can be described thus: BSK_3C_uPAR: BioMAP Diversity Plus: 3C Assay for Urokinase-type plasminogen activator receptor (uPAR) Biomarker Activity (AID 2282998). The note with it: BioMAP 3C HUVEC, uPAR biomarker ELISA; actives raise or lower the signal. An outline of the steps: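 In this endothelial cell-based assay, human umbilical vein primary cells were treated with chemicals and harvested at 24 h. uPAR was quantified using ELISA, with gains or losses fitted relative to DMSO controls.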
(ELISA stands for enzyme-linked immunosorbent assay.)

Experiment [10] can be described thus: BSK_3C_VCAM1: BioMAP Diversity Plus: 3C Assay for Vascular cell adhesion molecule 1 (VCAM1) Biomarker Activity (AID 2282999). The note with it: BioMAP 3C HUVEC, VCAM1 ELISA, cytokine-stimulated; actives raise or lower the signal. An outline of the steps: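 HUVEC primary cells, 24 h compound exposure; VCAM-1 by ELISA; gain/loss of signal fitted bidirectionally vs DMSO baseline.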

A short description of experiment [11]: BSK_4H_Eotaxin3: BioMAP Diversity Plus: 4H Assay for Eotaxin 3 Biomarker Activity (AID 2283000).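 For outcome: CCL26 protein level quantified by ELISA in parallel with SRB cytotoxicity check.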 Conditions: primary human endothelial cells (HUVEC); actives raise or lower the signal. The method, boiled down: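 Human umbilical vein endothelial cells (BSK_4H system) dosed with test chemical; Eotaxin-3 (CCL26) measured by ELISA 24 h after dosing. Bidirectional curve fitting relative to DMSO negative control as baseline.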

In experiment [12] the target is human Peroxisome Proliferator-activated Receptor delta (PPARd), PPARD (gene 5467) (UniProt Q03181). Put plainly: ATG_PPARd_TRANS: Attagene TRANS-FACTORIAL HepG2 Assay for human Peroxisome Proliferator-activated Receptor delta (PPARd) (AID 2283002; active = hit-call score of the fitted dose curve at least 0.9, where 1 is the maximum). The method, boiled down: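 HepG2 cells transiently transfected with GAL4-UAS multiplexed reporter units driven by exogenous chimeric NR-GAL4 proteins; 24 h compound exposure. Reporter mRNA measured by RT-PCR, 6-FAM primer extension, HpaI digestion and capillary electrophoresis; gain of signal fitted relative to DMSO.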
Chain of human Peroxisome Proliferator-activated Receptor delta (PPARd), PPARD (gene 5467) (Q03181 whole entry, looked up, the tested form may be a part): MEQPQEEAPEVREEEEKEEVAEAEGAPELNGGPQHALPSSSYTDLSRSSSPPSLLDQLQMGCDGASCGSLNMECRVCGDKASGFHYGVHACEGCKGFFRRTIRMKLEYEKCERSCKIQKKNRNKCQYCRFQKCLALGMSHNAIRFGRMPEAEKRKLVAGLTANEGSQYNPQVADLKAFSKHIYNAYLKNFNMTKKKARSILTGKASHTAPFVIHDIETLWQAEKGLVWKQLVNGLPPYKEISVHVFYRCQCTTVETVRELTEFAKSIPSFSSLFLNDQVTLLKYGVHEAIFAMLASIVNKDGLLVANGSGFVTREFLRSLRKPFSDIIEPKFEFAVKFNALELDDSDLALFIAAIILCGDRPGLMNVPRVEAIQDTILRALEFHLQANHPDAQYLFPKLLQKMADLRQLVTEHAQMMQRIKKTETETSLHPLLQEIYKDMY

Read-out in experiment [13]: Intercellular Adhesion Molecule 1 (ICAM1), ICAM1 (gene 3383)
Put plainly: BSK_3C_ICAM1: BioMAP Diversity Plus: 3C Assay for Intercellular Adhesion Molecule 1 (ICAM1) Biomarker Activity (AID 2283003). The note with it: primary human endothelial cells (HUVEC); actives raise or lower the signal. The method, boiled down: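 ELISA read-out of ICAM-1; HUVEC (primary human), 3C system, 24 h post-dosing; bidirectional fit vs DMSO baseline.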

Experiment [14] can be described thus: BSK_3C_Proliferation: Cell Proliferation Assessment in the BioMAP Diversity Plus: 3C Assay (AID 2283006).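 For AC50: potency may reflect either rise or fall in cell number versus DMSO.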 Conditions: primary human endothelial cells (HUVEC). An outline of the steps: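 HUVEC, sub-confluent; 48 h chemical exposure; 10% TCA fix, 0.1% SRB stain, A560 total protein. Gain or loss of signal fitted both directions vs DMSO control.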
In experiment [15] the target is Peroxisome proliferator-activated receptor gamma (Homo sapiens) (UniProt P37231). Put plainly: ATG_PPARg_TRANS: Attagene TRANS-FACTORIAL HepG2 Assay for human Peroxisome Proliferator-activated Receptor-gamma (PPARg) (AID 2283007; active = hit-call score of the fitted dose curve at least 0.9, where 1 is the maximum). An outline of the steps:
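Chimeric NR-Gal4 transactivation is measured in transiently transfected HepG2 cells by reporter mRNA induction at 24 h. Detection uses RT-PCR with fluorescent labelling and capillary electrophoresis; DMSO defines baseline.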

For experiment [16], the target named is Nuclear receptor subfamily 1 group I member 2 (Homo sapiens) (UniProt O75469). As to the kind of experiment: ATG_PXR_TRANS: Attagene TRANS-FACTORIAL HepG2 Assay for human Pregnane X Receptor (PXR) (AID 2283008; active = hit-call score of the fitted dose curve at least 0.9, where 1 is the maximum). The method, boiled down: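 HepG2 transfected (FuGene 6) with GAL4-UAS reporter units + PXR-Gal4 chimera; dosed 24 h. Total RNA → oligo(dT) RT → PCR → 6-FAM primer extension → HpaI cut → CE. Gain-of-signal vs DMSO.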
Chain of Nuclear receptor subfamily 1 group I member 2 (Homo sapiens) (O75469 whole entry, looked up, the tested form may be a part): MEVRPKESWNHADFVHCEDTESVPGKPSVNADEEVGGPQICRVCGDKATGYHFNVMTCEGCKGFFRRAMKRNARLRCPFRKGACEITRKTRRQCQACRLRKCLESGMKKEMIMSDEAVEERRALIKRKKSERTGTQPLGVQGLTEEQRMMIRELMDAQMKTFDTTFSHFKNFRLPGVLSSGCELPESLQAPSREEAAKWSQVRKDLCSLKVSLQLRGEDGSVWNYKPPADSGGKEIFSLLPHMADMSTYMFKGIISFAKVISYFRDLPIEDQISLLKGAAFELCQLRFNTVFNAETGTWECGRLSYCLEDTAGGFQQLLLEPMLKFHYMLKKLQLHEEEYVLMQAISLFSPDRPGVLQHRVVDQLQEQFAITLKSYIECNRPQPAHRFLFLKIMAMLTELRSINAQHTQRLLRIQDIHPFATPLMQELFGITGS

The target in experiment [17] is human Peroxisome Proliferator-activated Receptor alpha (PPARa), PPARA (gene 5465) (UniProt Q07869). As to the kind of experiment: ATG_PPARa_TRANS: Attagene TRANS-FACTORIAL HepG2 Assay for human Peroxisome Proliferator-activated Receptor alpha (PPARa) (AID 2283001; active = hit-call score of the fitted dose curve at least 0.9, where 1 is the maximum). The method, boiled down:
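Transient HepG2 transfection, GAL4-UAS reporters, NR-Gal4 chimeras; 24 h compound exposure. Readout: reporter transcripts by RT-PCR, 6-FAM primer extension, HpaI digest, capillary electrophoresis. Positive direction vs DMSO baseline.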

Experiment [18] deals with human Retinoic Acid Receptor beta (RARb), RARB (gene 5915) (UniProt P10826). As to the kind of experiment: ATG_RARb_TRANS: Attagene TRANS-FACTORIAL HepG2 Assay for human Retinoic Acid Receptor beta (AID 2283004; active = hit-call score of the fitted dose curve at least 0.9, where 1 is the maximum). An outline of the steps: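 Induction of reporter mRNA from a chimeric RARb-Gal4 construct was measured by RT-PCR, FAM labelling, HpaI digestion and capillary electrophoresis. Measurements followed 24 h compound treatment of transiently transfected human HepG2 liver cells, with DMSO as baseline.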
Chain of human Retinoic Acid Receptor beta (RARb), RARB (gene 5915) (P10826 whole entry, looked up, the tested form may be a part): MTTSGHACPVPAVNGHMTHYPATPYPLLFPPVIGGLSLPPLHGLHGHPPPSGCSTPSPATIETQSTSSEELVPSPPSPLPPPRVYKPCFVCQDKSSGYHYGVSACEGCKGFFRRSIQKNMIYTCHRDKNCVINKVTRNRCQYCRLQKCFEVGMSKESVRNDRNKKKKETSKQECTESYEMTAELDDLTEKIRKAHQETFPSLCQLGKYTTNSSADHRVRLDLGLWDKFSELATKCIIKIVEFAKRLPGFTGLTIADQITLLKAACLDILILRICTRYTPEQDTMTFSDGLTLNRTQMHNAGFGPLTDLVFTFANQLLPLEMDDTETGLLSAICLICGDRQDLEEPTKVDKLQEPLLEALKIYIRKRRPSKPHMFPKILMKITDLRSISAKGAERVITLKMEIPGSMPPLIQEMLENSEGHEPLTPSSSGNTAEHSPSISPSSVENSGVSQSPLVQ

Experiment [19] has as its target Retinoic acid receptor alpha (Homo sapiens) (UniProt P10276). Put plainly: ATG_RARa_TRANS: Attagene TRANS-FACTORIAL HepG2 Assay for human Retinoic Acid Receptor alpha (RARa) (AID 2283005; active = hit-call score of the fitted dose curve at least 0.9, where 1 is the maximum). The method, boiled down:
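HepG2 transiently transfected with multiplex GAL4-UAS reporter units including a human RARa–GAL4 chimera; 24 h compound exposure. Reporter mRNA quantified by RT-PCR, 6-FAM labeling and capillary electrophoresis; gain of signal versus DMSO.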

Chain of Peroxisome proliferator-activated receptor gamma (Homo sapiens) (P37231 whole entry, looked up, the tested form may be a part): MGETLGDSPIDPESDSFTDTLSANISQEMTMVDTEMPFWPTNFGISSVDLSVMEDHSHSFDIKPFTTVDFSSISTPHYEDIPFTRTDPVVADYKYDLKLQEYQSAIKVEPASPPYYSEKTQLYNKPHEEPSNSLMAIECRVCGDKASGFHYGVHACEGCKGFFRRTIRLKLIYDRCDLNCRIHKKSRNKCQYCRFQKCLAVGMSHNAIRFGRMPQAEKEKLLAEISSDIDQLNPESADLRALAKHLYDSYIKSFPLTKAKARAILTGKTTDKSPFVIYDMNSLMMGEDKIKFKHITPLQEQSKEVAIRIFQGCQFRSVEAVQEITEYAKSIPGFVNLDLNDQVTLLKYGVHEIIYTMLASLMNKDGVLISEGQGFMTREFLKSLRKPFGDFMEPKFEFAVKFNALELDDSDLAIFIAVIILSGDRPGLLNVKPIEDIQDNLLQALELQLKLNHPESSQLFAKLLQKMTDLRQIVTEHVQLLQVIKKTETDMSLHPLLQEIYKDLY
Chain of Cellular tumor antigen p53 (Homo sapiens) (P04637 whole entry, looked up, the tested form may be a part): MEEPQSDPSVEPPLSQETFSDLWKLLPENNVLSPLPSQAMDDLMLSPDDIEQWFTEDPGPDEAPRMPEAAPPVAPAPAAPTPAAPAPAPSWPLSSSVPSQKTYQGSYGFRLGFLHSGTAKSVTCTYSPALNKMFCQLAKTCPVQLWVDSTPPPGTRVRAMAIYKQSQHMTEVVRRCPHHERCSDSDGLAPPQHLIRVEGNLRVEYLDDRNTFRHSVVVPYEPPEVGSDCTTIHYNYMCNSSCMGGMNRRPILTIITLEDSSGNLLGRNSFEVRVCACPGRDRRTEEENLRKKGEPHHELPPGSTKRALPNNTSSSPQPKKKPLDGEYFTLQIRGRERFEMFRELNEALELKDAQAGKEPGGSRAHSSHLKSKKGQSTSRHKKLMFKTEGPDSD
Chain of Nuclear respiratory factor 1 (Homo sapiens) (Q16656 whole entry, looked up): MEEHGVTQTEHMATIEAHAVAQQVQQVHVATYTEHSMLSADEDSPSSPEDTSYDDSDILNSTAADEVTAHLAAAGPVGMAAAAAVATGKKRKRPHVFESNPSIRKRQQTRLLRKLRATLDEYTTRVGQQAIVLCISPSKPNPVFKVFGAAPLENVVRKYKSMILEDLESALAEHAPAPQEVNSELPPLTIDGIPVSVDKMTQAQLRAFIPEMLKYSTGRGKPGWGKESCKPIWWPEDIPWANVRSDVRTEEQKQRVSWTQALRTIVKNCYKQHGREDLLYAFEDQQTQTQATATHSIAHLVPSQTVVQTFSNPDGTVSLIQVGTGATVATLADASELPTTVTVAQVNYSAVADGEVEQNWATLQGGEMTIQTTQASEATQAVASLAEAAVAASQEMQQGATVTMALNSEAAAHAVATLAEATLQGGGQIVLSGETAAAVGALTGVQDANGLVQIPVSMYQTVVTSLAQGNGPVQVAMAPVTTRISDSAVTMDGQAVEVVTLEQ
Chain of human Peroxisome Proliferator-activated Receptor alpha (PPARa), PPARA (gene 5465) (Q07869 whole entry, looked up, the tested form may be a part): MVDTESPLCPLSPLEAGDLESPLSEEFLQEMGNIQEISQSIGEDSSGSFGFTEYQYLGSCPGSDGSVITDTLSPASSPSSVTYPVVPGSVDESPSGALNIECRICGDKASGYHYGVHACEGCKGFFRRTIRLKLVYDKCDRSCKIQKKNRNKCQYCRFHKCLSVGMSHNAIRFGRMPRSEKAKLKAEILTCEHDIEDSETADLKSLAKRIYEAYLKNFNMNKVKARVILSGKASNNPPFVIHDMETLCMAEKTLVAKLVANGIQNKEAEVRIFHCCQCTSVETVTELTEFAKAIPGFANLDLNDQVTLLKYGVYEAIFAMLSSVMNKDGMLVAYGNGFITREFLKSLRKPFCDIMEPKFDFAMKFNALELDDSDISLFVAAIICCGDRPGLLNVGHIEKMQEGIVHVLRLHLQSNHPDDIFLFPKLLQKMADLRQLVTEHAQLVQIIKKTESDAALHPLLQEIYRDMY
Chain of Retinoic acid receptor alpha (Homo sapiens) (P10276 whole entry, looked up, the tested form may be a part): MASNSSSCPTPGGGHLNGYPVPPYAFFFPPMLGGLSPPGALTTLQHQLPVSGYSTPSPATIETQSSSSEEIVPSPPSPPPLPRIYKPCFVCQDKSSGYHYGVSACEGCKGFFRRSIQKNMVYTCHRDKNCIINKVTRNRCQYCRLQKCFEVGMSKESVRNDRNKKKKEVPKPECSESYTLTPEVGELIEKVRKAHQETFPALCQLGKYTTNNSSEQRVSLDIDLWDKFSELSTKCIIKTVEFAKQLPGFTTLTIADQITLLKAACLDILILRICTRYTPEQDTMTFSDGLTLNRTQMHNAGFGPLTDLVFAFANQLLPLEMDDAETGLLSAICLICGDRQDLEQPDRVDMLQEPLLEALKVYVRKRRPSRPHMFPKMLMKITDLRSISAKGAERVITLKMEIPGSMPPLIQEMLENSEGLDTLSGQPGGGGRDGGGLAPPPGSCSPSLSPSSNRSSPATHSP

Broadly, the AC50 is the concentration giving half of the maximal activity seen. As to `CC1=CC2C3C=CC(C3)C2C1C` (stereo unspecified), the outcome in [1], in experiment [3], in [4], in experiment [6], in experiment [8] and in experiment [9] was inactive. In addition, the outcome in experiment [10], in experiment [11], in experiment [12], in [13], in [14] and in experiment [15] was inactive. For the same molecule, the AC50 in experiment [2] was 100 µM (active); in [5], 50.6 µM (active); in experiment [7], 80.4 µM (active); in experiment [16] it was 0.387 µM (active).
`CC(C)CCCC(C)CCO` (stereo unspecified): the molecule was called inactive in experiment [1], in [2], in experiment [3], in experiment [4], in experiment [5] and in experiment [6]. Also, the molecule was called inactive in experiment [7], in experiment [17], in [12], in experiment [15] and in experiment [16]. Moreover, the AC50 was 36.4 µM (active) in experiment [8]; 26.7 µM (active) in [9]; 33.9 µM (active) in experiment [10]; 36.5 µM (active) in [11]; 35.5 µM (active) in experiment [13]; 30.4 µM (active) in experiment [14].
Turning to `CCCCCCCCCCCCC[N+](C)(C)Cc1ccccc1`, the outcome in [1], in experiment [2], in experiment [3], in experiment [4], in experiment [6] and in experiment [7] was inactive. The molecule was called inactive in experiment [17], in [12], in [18], in experiment [19], in [15] and in [16]. Besides, the AC50 in experiment [5] was 4.37 µM (active).
For `C[Si](Cl)(Cl)CCC(F)(F)C(F)(F)C(F)(F)C(F)(F)C(F)(F)C(F)(F)F`, the outcome in [1], in experiment [2], in experiment [3], in [4], in [5] and in experiment [6] was inactive. Besides, the molecule was classed as inactive in [7], in [8], in [9], in experiment [10], in [11] and in experiment [17]. Further, the molecule was classed as inactive in experiment [12], in [13], in [18], in [19] and in experiment [14].
For the molecule `CCN(CC)c1ccc(C=O)c(O)c1`, the outcome in experiment [1], in experiment [2], in experiment [3], in experiment [4], in experiment [5] and in experiment [6] was inactive. Moreover, the outcome in experiment [8], in experiment [9], in [10], in experiment [11], in [13] and in experiment [14] was inactive. In addition, the result in [16] was inactive. Also, the results for the AC50 in experiment [7] and in experiment [15] were 70.5 µM (active) and 15.3 µM (active), respectively.
As for `NC(=O)C(F)(F)C(F)(F)C(F)(F)C(F)F`, the outcome in [1], in [2], in experiment [3], in experiment [4], in experiment [5] and in experiment [6] was inactive. The molecule was called inactive in experiment [7], in [8], in [9], in experiment [10], in [11] and in experiment [17]. In addition, the result in [12], in experiment [13], in [14], in experiment [15] and in experiment [16] was inactive.
Regarding `FC(F)(F)C(F)(F)C(F)(F)C(F)(F)C(F)(F)C(F)(F)C(F)(F)CCI`, the molecule was called inactive in experiment [1], in [2], in [3], in experiment [4], in [6] and in experiment [7]. For the same molecule, the result in experiment [8], in experiment [9], in [10], in [11], in experiment [17] and in [12] was inactive. Besides, the outcome in experiment [13], in experiment [14] and in experiment [16] was inactive. In experiment [5], the AC50 was 30.6 µM (active).
